# Compounds with a hit are over-represented: about 4.2% of the library has one in this group of screens.
# GDH-TPI inh – counter-screen for M. tuberculosis FBA inhibitors: GDH-TPI coupled enzymes; 360,000 compounds, 1.2% hits; GDH-TPI coupled enzyme counterscreen, NADH absorbance; AID 588335; inhibition, % at 4.8 µM;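 note: 0% = DMSO wells and 100% = wells lacking the enzyme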
# Mtb FBA inh – Mtb fructose-bisphosphate aldolase inhibition. P9WQA3. purified M. tuberculosis FBA, fluorescence read-out. inhibition, % at 1 µM. 360,000 compounds, 2.3% hits; in the data active = inhibition above about 27%;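 note: 0% = vehicle and 100% = reference inhibitor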
# Target sequence (P9WQA3 whole entry, looked up): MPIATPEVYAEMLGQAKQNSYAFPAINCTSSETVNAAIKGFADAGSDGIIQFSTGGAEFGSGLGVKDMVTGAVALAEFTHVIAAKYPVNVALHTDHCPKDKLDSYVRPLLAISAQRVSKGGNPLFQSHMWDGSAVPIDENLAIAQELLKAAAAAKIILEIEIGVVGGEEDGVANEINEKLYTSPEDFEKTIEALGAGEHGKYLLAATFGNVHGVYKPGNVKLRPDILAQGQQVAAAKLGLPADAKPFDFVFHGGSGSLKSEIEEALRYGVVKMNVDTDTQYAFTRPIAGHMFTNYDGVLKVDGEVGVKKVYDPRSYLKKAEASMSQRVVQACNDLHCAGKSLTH
# RecA splice inh – blocks M. tuberculosis RecA intein splicing; P9WHJ3; cell-free RecA intein splicing, fluorescence; inhibition, % (no concentration beside the values); 290,000 compounds, 0.75% hits; AID 2221; in the data active = inhibition above about 30%;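 note: 0% = vehicle wells and 100% = reference inhibitor control wells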
# CCHF vOTU inh-1 – CCHFV vOTU protease inhibition. Pep-AMC fluorescence. AID 651958. 370,000 compounds, 0.55% hits. inhibition, % at 11.5 µM; note: 0% = vehicle wells with enzyme and 100% = no enzyme wells
# CCHF vOTU inh-2 – CCHFV vOTU protease inhibition, confirmation; 1,900 compounds, 17% hits; shares compounds with CCHF vOTU inh-1; Recombinant CCHFV vOTU, Pep-AMC fluorescence; inhibition, % at 11.5 µM
# * = called active by the depositor; . = not tested or not shown. Cut-off read from the data, not from the text of the source, unless noted: active = inhibition above about 30%; inactive = the rest.
SMILES,GDH-TPI inh,Mtb FBA inh,RecA splice inh,CCHF vOTU inh-1,CCHF vOTU inh-2
Cc1cccc(C)c1NC(=O)C(c1ccc(-c2ccccc2)cc1)n1c(=O)c(-c2ccco2)nc2ccccc21 (stereo not given),.,.,.,32.9*,-1.6
CCOC(=O)c1sc(NC(=O)Nc2cccc(Cl)c2)cc1C,16.7,1.6,1.6,30.4*,0.3
CC(C)CC(NC(=O)C(Cc1ccc(OCc2ccccc2)cc1)NC(=O)OC(C)(C)C)C(N)=O (stereo not given),2.2,-0.7,2.4,31.6*,-11.5
C=CCn1c(O)c(C(CC)=Nc2ccc(N(C)C)cc2)c(=O)[nH]c1=O,2.3,-0.3,-2.5,38.2*,-20.7
O=C(COC(=O)c1ncc(Cl)c(Cl)c1Cl)NCCc1ccccc1,5.2,3.5,19.5,-0.3,.
COc1cc(NCCCCCCN)c2ncccc2c1OC,7.8,-4.0,.,102.1*,93.5*
CCCCCCc1nc(C(N)=O)c2[nH]c(=O)n(-c3ccc(OC)cc3OC)c2n1,9.4,1.5,0.5,29.9*,1.5
CC(C)[C@H](NC(=O)c1ccc(Br)cc1)C(=O)NC1CCCCC1,-4.7,-2.3,.,8.1,.
Cc1c(C(=O)NCc2ccc(C(F)(F)F)cc2)sc(=O)n1Cc1ccc(S(=O)(=O)N(C)C)cc1,-3.6,-2.5,.,12.6,.
COc1ccc(CNC(=O)C(c2ccncc2)N(C(=O)Cc2cccs2)c2ccccc2)cc1 (stereo not given),2.0,-0.8,.,3.1,.
Nc1cnn(Cc2ccccc2F)c1,-0.6,-1.5,27.2,33.8*,7.2
CCCCn1c(NC(=O)CC)c(C#N)c2nc3ccccc3nc21,4.0,6.1,1.4,-15.7,.
COc1ccccc1C=NN=C(NN=Cc1ccccc1OC)NN=Cc1ccccc1OC,28.1,-1.2,.,69.0*,2.0
Cn1c(SCC(=O)N2CC(=O)Nc3ccccc32)nnc1C(F)(F)F,-2.1,-0.4,.,4.2,.
C=CC[C@@H](Cc1ccc(F)cc1)C(=O)OC[C@H]1CCCN1C(=O)[C@@H](CC=C)CC(=O)N(CCO)Cc1ccccc1,8.2,-0.5,.,31.0*,5.1
CN1C(C(=O)Nc2cccc(O)c2)=CC(c2cccs2)=NS1(=O)=O,25.4,-2.4,2.5,32.6*,-6.8
CC(CCc1ccccc1)NC(=O)c1ccc(NC(=O)c2ccccc2)cc1 (stereo not given),-1.3,4.4,1.5,32.1*,-7.7
COC(=O)[C@@]12C[C@@H](CC(=O)NCc3cccc(C(F)(F)F)c3)C(=O)N(Cc3ccccc3)C1=CCC(C)(C)C2,.,.,.,27.6,.
COc1cc(NCCCCC(C)N)c2nccc(C)c2c1 (stereo not given),5.3,-2.6,.,57.1*,44.6*
CC(NC(=O)CCN1C(=O)c2ccccc2C1=O)c1ccccc1 (stereo not given),2.6,2.1,0.7,-16.4,.
CC(=O)c1ccc(N2CCN(C(=O)C3CCCN(S(=O)(=O)c4cnc[nH]4)C3)CC2)cc1 (stereo not given),22.5,0.2,-3.9,34.3*,-10.5
CN1C(=O)C(=Cc2ccc(N3CCOCC3)o2)C(=O)N(C)C1=O,2.6,-11.2,-2.5,29.5*,1.0
O=C(Cc1ccc(NC(=O)C2CCCN(C(=O)c3ccccc3)C2)cc1)Nc1cccc(C(=O)N2CCCCC2)c1 (stereo not given),.,.,.,32.3*,-20.8
CCc1nnc(NS(=O)(=O)c2ccc(NC(=O)c3ccc([N+](=O)[O-])s3)cc2)s1,24.7,-1.9,.,34.6*,11.7
C=CC[C@H](CC(=O)N(CCO)Cc1ccccc1)C(=O)N[C@@H](COC(=O)[C@@H](CC=C)CC(=O)OC(C)(C)C)Cc1c[nH]c2ccccc12,2.7,1.5,.,33.1*,2.3
SMILES,GDH-TPI inh,Mtb FBA inh,RecA splice inh,CCHF vOTU inh-1,CCHF vOTU inh-2
CC(C)(C)c1ccc(Cn2nnc3c(=O)[nH]c(C4CCCN(C(=O)Cc5cccs5)C4)nc32)cc1 (stereo not given),8.8,1.3,8.6,31.1*,4.2
O=C(/C=C/c1ccc(F)cc1)NC(=S)Nc1ccccc1,12.4,-6.4,-1.2,2.1,.
O=C(CN1C2CCCC1CC(NC(=O)c1ccccc1)C2)Nc1ccccc1 (stereo not given),-3.0,-6.7,-0.7,30.2*,-17.5
CCOc1ccccc1NC(=O)COC(=O)COc1cccc2c1OC(C)(C)C2,2.6,-0.2,.,10.8,.
CCCCc1c(-c2ccccc2OC)ncn1Cc1ccc(F)cc1F,.,.,.,33.3*,0.3
CCOC(=O)c1nc(Nc2ccccc2)c2ccccc2n1,22.2,-1.3,-0.3,-5.2,.
CCN(CC)S(=O)(=O)c1ccc(N2CCOCC2)c(NC(=O)c2[nH]c(C)c(C(C)=O)c2C)c1,10.8,5.3,.,-4.6,.
Nc1c(C(=O)NCC(O)c2ccccc2)cnn1-c1ccccc1 (stereo not given),.,.,.,-6.0,.
N#C/C(=C\c1c(N2CCCCC2)nc2ccccn2c1=O)C(=O)NC1CCS(=O)(=O)C1 (stereo not given),13.5,6.2,-359.6,-127.3,.
Cc1ccc(CNC(=O)C2CCC(=O)N(Cc3ccc(Cl)cc3)C2)cc1F (stereo not given),-0.7,0.7,2.0,6.0,.
Cc1cc(C)cc(N(CC(=O)NC2CCCC2)C(=O)CCC(=O)Nc2cc(C)ccn2)c1,8.4,-0.8,-2.1,1.0,.
Fc1ccc(Nc2cncc(-c3ccsc3)c2)cc1Cl,14.6,0.0,.,93.6*,13.5
O=c1oc2ccccc2c(N2CCCC2)c1[N+](=O)[O-],12.8,-1.9,-1.7,31.5*,-15.0
O=C(CCCn1c(=O)oc2ccccc21)N1CCc2ccccc2C1,-0.4,1.6,4.9,34.6*,-8.7
CCc1ccc(OCC(=O)NC(NC(=S)Nc2ccccc2C)C(Cl)(Cl)Cl)cc1 (stereo not given),-6.7,-0.1,-1.1,29.8*,-23.8
O=C(N/N=C/c1ccc[nH]1)c1ccccc1[N+](=O)[O-],12.8,0.8,-2.3,4.5,.
Cc1ccc[n+](CC(=O)Nc2cc(C(F)(F)F)ccc2Cl)c1,0.0,-0.1,-1.2,-7.3,.
CC1(C(=O)NS(=O)(=O)c2cccc(F)c2)CCN1C(=O)C1CCCCC1 (stereo not given),0.0,-2.2,.,34.1*,-16.5
COc1ccc(NC(=O)c2sc(=O)n(Cc3ccc(F)c(Cl)c3)c2C)cc1OC,-3.4,-0.7,.,31.4*,-13.8
Cc1cccc(NS(=O)(=O)c2ccc3[nH]c(=O)cc(C(=O)OC(C)C(=O)Nc4ccc([N+](=O)[O-])cc4)c3c2)c1 (stereo not given),20.6,0.6,8.9,34.4*,-9.6
CC(CC(=O)c1ccccc1)=NCCCN=C(C)CC(=O)c1ccccc1,60.2*,-1.7,.,35.1*,1.7
CC1(C(=O)NS(=O)(=O)c2ccc(Cl)s2)CCN1C(=O)CCc1ccccc1 (stereo not given),2.7,1.1,.,-2.7,.
Cc1cccc(Nc2nc(C)cc(C)c2C#N)c1,8.6,0.5,2.1,0.3,.
CCC(C)(C)c1ccc(OCCCC[n+]2cccc(C)c2)c(C(C)(C)CC)c1,1.2,-0.9,11.6,40.4*,7.5
Cc1ccc2cc(-c3noc(C4CCCCC4)n3)c(=O)[nH]c2c1,3.4,1.4,0.1,-6.6,.
CC(C)N1CCCCC(NC(=O)c2ccc(F)c(F)c2)C1=O (stereo not given),.,.,.,-18.2,.
COC(=O)[C@]12C[C@H](CC(=O)N3CCCC3)C(=O)N(Cc3ccc(Cl)cc3Cl)C1=C[C@H](C(C)C)O[C@@H]2C1CC1,.,.,.,13.5,.

# Screens from PubChem BioAssay.
